Source: PubChem (National Center for Advancing Translational Sciences (NCATS))
Hits are enriched below; roughly 7.4% of the tested compounds scored in any of these assays.
Rab9 prom act: activators of Rab9 promoter; Huh7 Rab9 promoter-luciferase reporter, luminescence, 24 h; Potency, µM (highest dose often 9.22 µM), inactives show at the highest dose activation, negative = inhibition, hits mostly activators; 2.8% of 320,000 active; further: % of control where 0% means no effect; nearly all actives have a fitted effect of over 60% in size
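Stable Rab9-luc Huh7, 1500 cells/well, 2 h settle; cmpd in DMSO, 24 h, 37 °C/5% CO2; luciferase reagent 10 min RT; luminescence.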
ELG1 genotox: genotoxicity induction in ELG1-luciferase HEK293T cells; HEK293T ELG1-luciferase reporter, luminescence, 16 h; Potency, µM (titrated, usually from 46 µM), for inactives: at the top dose activity change, positive = activation, most hits filed as activators; 1.3% of 330,000 active; AID 504466; further: % of control where 0% means no effect; nearly all actives have a fitted effect of over 60% in size
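Cells (2,000/well) expressing the ELG1-luciferase fusion are dosed by pin tool and kept 16 hr at 37 °C, 5% CO2. Signal comes from ONE-Glo luciferase reagent after 30 min at room temperature.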
NPC1 prom act: activates the NPC1 promoter. Huh7 NPC1 promoter luciferase reporter, 24 h. 2.4% of 320,000 active. Potency, µM (titrated, usually from 9.22 µM), inactives show at the highest dose activation, most hits filed as activators; further: % of control where 0% means no effect; nearly all actives have a fitted effect of over 60% in size
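Compounds in DMSO were transferred onto Huh7 NPC1-luciferase reporter cells pre-incubated 2 h; after 24 h at 37 °C, Amplite reagent was dispensed and luminescence recorded 10 min later.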
SMN2 splice up: enhancers of SMN2 splice variant expression | HEK293 SMN2-luciferase splicing reporter, luminescence, 30-36 h | Potency, µM (highest dose often 46.1 µM), without a hit: at the top dose activity change, positive = activation, most hits filed as activators | 2.8% of 210,000 active | AID 1458; further: % of control where 0% means no effect; nearly all actives have a fitted effect of over 55% in size
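HEK293 cells carry an SMN2 […]–luciferase reporter in which exon 7 inclusion puts luciferase in frame. Cells were plated 10-12 h before compound addition, then incubated 30-36 h at 37C. ONE-Glo luminescence was read; sodium butyrate at 4.5 mM final served as control.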
FLuc counter: firefly luciferase modulation, counter-screen for miR-21 project | P08659 | purified FLuc, Km substrates, luminescence inhibition | Potency, µM (doses to about 57.5 µM), for inactives: top-dose activity change, negative = inhibition, hits mostly inhibitors | 6.9% of 360,000 active;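 further: plate controls were vehicle for no effect and reference inhibitor for full effect; nearly all actives have a fitted effect of over 55% in size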
Target sequence (P08659 whole entry, looked up): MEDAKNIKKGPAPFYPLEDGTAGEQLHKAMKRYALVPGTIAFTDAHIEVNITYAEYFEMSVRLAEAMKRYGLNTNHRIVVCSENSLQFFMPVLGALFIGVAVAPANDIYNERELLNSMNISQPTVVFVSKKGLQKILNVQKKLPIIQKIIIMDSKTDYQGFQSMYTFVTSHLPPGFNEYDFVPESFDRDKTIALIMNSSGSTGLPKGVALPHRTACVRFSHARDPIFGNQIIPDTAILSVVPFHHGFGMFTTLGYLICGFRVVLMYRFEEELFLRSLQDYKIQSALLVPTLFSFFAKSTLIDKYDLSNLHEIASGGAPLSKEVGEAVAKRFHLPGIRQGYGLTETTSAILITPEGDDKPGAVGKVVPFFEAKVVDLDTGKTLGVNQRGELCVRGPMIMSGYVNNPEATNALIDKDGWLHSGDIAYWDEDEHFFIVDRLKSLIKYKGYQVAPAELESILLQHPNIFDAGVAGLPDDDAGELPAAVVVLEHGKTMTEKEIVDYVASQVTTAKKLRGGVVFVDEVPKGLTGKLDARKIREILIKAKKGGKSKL
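Purified P. pyralis luciferase, 10 nM final, with Km-level 10 uM D-luciferin and 10 uM ATP in 50 mM Tris acetate pH 7.5, 10 mM Mg acetate, 0.01% Tween-20, 0.05% BSA; 6-point qHTS titration about 60 µM downward; luminescence read.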
Luc counter: blocks Kinase-Glo luciferase, a counter-screen artifact; Q27757; Kinase-Glo luciferase, ATP luminescence, 8 min; Potency, µM (series often up to 38.3 µM), for the others: at the top dose activity change, negative = inhibition, most hits filed as inhibitors; 0.28% of 200,000 active; AID 1379; further: on the % scale 0 is the no-effect control and ±100 the full control effect; nearly all actives have a fitted effect of over 60% in size
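Recombinant Kinase-Glo luciferase, 10 uM ATP (linear range), luciferin; imidazole pH 7.2 / KCl / MgCl2 / Tween / BSA buffer; 8 min RT; luminescence.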
* hit, by the source's call; ? = inconclusive; nt = no result given; [ ] = another dose, or the depositor's remark. The call rests on the fitted dose curve; in most records, active means well fitted curve in the direction sought with a large enough effect; inconclusive means small, poorly fitted or top-dose-only effect, or another doubt; inactive means no such curve, though single readings can be large; an effect the other way counts as inactive or inconclusive. Potency means the concentration at half of the fitted maximal effect.

SMILES	Rab9 prom act	ELG1 genotox	NPC1 prom act	SMN2 splice up	FLuc counter	Luc counter
C=CCCC(=O)Nc1nc(C)c(-c2csc(Nc3ccc(Cl)cc3Cl)n2)s1	-7.4%	-4.9%	1.5%	-18.2%	26.9µM*	-1.4%
Cc1ccc(Cl)cc1N1CCN(C(=O)c2ccc(NC(=O)c3nsc4ccccc34)cc2)CC1	nt	nt	nt	nt	6.01µM*	nt
CCCc1ccc(OC(C)c2nc(-c3ccc(-n4cccc4)cc3)no2)cc1 (configuration not stated)	nt	nt	nt	-23.9%	-6.4%	nt
COc1ccc(CCN2CCC(CNC(=O)c3cnn(-c4ccc(C)cc4)c3C3CCN(C(=O)OC(C)(C)C)CC3)CC2)cc1	nt	nt	nt	nt	-5.2%	nt
CCCCn1nc(C(=O)N[C@@H](CCSC)c2nc3ccccc3[nH]2)c2ccccc2c1=O	nt	nt	nt	-10.7%	?	-4.2%
c1ccc2[nH]c(-c3ccnc4ccccc34)nc2c1	3.55µM*	?	?	?	23.9µM*	-0.4%
COc1cc(/C=N/NC(N)=S)ccc1OC(=O)c1ccc(C)cc1	-0.2%	-8.1%	2.9%	20.7%	-11.4%	-7.2%
CCNc1ncc2nc(CCc3ccccc3)c(=O)n(C)c2n1	nt	nt	nt	12.6µM*	nt	-2.3%
CC1CCCN(C(=O)COC(=O)CNC(=O)c2sc3ccccc3c2Cl)C1 (configuration not stated)	-4.1%	-0.5%	-4.1%	nt	23.9µM*	nt
Cc1ccccc1OCC(=O)N/N=C/c1ccc2c(c1)OCCO2	-0.7%	3.6%	1.2%	12.3%	26.9µM*	-2.5%
CN1C(=O)Cc2cc(S(=O)(=O)NCc3ccc(Cl)cc3)ccc21	nt	nt	nt	nt	1.5%	nt
Cc1ccc(S(=O)(=O)NCc2ccccc2)cc1C(=O)NC1CCC(C)CC1 (configuration not stated)	1.26µM*	?	?	nt	?	nt
NC(=O)C1(NC(=O)[C@@H]2CC3(CC(c4cccc(NC(=O)[C@@H]5CCC(=O)N5)c4)=NO3)CN2C(=O)c2ccccc2)CC1 (some centres not stated)	5.9%	0.5%	2.24µM*	-10.5%	-1.9%	-4.6%
CCOc1ccc(OCc2ccc(C(=O)OCc3ccccn3)o2)cc1	0.891µM*	0.2%	?	8.91µM*	?	-3.7%
Cc1nc2ncnn2c(C)c1CCC(=O)NCc1ccccc1Cl	nt	nt	nt	3.1%	1.2%	nt
COc1cccc2c1OCC/C2=N\NC(=O)COc1ccc(C)cc1	1.4%	6.9%	-0.8%	30.1%	15.1µM*	-2.8%
O=C(NCc1cccc(Cl)c1)c1ccc2c(c1)OCCO2	24.3%	10.8%	19.4%	nt	?	nt
CCCC(=O)N1CCN(c2nc3ccc(Br)cc3s2)CC1	?	11.6%	29.1%	nt	21.3µM*	nt
Cc1nn(-c2ccccc2)c(C)c1/C=N/NC(=O)c1cc(-c2cccc3ccccc23)n[nH]1	-1.1%	-8.4%	-1.7%	3.8%	10.7µM*	-0.1%
CC(=O)Nc1ccc(-c2nnc(SCC(=O)c3ccc([N+](=O)[O-])cc3)o2)cc1	nt	nt	nt	3.4%	6.4%	nt
Clc1cccc(/C=N/Nc2ncnc3ccccc23)c1	3.98µM*	?	?	?	4.78µM*	-8.0%
COc1ccc(/C=C/C(=O)Nc2ccc(C(N)=O)cc2)cc1OC	1.7%	0.2%	-0.6%	nt	-17.6%	nt
Cc1ccc(NC(=O)c2ccc(OC(=O)C(C)Oc3ccc(Cl)cc3C)cc2)cc1 (configuration not stated)	1.78µM*	?	4.47µM*	8.91µM*	-27.3%	-3.5%
C[C@@H](C(=O)Nc1ccc2c(c1)OCO2)n1c(=O)[nH]c2ccccc2c1=O	5.1%	2.5%	-4.7%	nt	4.3%	nt
O=S(=O)(Nc1cccc(-c2ccc(N3CCCCCC3)nn2)c1)c1cccc(F)c1	3.16µM*	?	3.16µM*	nt	2.39µM*	nt
CN1CCN(/N=C/c2ccc(-c3ccccc3)cc2)CC1	?	8.7%	3.55µM*	?	19µM*	-5.5%
Cc1ccc(C(=O)N[C@H](C(=O)Nc2cc(Cl)cc(Cl)c2)C(C)C)cc1	-4.4%	1.2%	-1.7%	6.7%	-1.0%	2.8%
